This passage reports composite z-score and z-score results from PubChem BioAssay.

Test [1] can be described thus: anti-His antibody binders, primary screen, artefact control for SMM control protein annotation, biochemical, small-molecule microarray, 635 nm fluorescence (AID 1128).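 Note: score merges feature fluorescence with signal-to-noise for each printed compound spot.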 The settings on record: anti-His Alexa647 antibody binding, higher = more signal.
The subject of test [2] is Human papillomavirus type 1a E7 protein (residues 1-88). As to the kind of experiment: HPV1a E7 small-molecule binders, primary screen, biochemical, small-molecule microarray, residues 1-88, 635 nm (AID 1129). The note with it: small-molecule microarray binding, fluorescence 635 nm; higher = more signal.
In test [3] the target is Focal adhesion kinase 1 (Homo sapiens) (UniProt Q05397). As to the kind of experiment: small-molecule microarray binders of FAK, primary screen, biochemical, 635/667 nm fluorescence, BSA, DTT (AID 1130).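 Note: composite of spot emission at 667 nm and signal to noise over triplicate slides.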 The note with it: PTK2 binding, 635 nm fluorescence, higher = more signal.
Chain of Focal adhesion kinase 1 (Homo sapiens) (Q05397 whole entry, looked up): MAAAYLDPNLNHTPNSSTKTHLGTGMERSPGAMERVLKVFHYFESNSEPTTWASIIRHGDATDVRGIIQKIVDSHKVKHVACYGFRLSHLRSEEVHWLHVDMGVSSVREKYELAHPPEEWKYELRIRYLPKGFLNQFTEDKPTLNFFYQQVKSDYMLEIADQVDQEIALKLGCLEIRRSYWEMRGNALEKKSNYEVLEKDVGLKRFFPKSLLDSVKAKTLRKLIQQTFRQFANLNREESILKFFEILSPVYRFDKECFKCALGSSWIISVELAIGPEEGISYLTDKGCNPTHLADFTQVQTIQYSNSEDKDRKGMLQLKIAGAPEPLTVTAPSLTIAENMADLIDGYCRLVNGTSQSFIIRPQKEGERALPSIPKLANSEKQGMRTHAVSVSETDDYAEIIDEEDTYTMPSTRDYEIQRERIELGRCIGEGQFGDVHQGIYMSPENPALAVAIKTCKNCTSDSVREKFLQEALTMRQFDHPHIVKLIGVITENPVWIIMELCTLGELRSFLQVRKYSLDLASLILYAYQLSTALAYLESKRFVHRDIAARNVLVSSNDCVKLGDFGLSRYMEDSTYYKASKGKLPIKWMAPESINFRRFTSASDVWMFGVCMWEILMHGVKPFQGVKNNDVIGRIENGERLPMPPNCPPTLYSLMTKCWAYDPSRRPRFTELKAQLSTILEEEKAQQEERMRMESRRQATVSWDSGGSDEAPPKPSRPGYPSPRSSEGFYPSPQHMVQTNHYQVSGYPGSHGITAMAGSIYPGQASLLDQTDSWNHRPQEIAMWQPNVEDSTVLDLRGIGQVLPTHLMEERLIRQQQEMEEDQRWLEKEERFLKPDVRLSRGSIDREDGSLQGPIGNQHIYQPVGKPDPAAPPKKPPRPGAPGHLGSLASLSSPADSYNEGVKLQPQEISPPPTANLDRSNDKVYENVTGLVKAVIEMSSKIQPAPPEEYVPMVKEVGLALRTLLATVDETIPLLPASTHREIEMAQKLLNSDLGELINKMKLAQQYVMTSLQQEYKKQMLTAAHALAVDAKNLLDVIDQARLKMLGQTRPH
In test [4] the test system is Fibrinogen (Alexa647-labelled). The test can be described thus: fibrinogen binders on compound microarrays, profiling panel, artefact control for SMM control-protein annotation, biochemical, small-molecule microarray, 635/667 nm fluorescence (AID 1131).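 Note: z-score merges 667 nm fluorescence with per-spot signal-to-noise over triplicate slides.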 The settings on record: fibrinogen-A647 binding fluorescence, higher = more signal.
The target in test [5] is Follistatin (Homo sapiens) (UniProt P19883). The test can be described thus: follistatin binders on small-molecule microarrays, primary screen, biochemical, small-molecule microarray, 635/667 nm fluorescence (AID 1132). The settings on record: FST binding, 635 nm fluorescence, higher = more signal.
Chain of Follistatin (Homo sapiens) (P19883 whole entry, looked up): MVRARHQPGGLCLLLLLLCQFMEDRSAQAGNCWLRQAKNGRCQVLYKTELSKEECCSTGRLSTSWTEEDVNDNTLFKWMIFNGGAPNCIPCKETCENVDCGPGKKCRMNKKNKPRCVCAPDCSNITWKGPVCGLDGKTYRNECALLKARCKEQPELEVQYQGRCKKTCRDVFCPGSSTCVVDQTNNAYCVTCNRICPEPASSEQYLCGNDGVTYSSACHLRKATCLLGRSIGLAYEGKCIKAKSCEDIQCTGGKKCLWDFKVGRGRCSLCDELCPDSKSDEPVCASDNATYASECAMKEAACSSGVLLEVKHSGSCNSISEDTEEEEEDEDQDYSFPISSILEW
For test [6], the target named is Fibroblast growth factor 2 (Homo sapiens) (UniProt P09038). As to the kind of experiment: FGF2 binders on small-molecule microarrays, primary screen, biochemical, small-molecule microarray, 635/667 nm fluorescence (AID 1133). The settings on record: small-molecule microarray binding, FGF2, fluorescence 635/667; higher = more signal.
Chain of Fibroblast growth factor 2 (Homo sapiens) (P09038 whole entry, looked up): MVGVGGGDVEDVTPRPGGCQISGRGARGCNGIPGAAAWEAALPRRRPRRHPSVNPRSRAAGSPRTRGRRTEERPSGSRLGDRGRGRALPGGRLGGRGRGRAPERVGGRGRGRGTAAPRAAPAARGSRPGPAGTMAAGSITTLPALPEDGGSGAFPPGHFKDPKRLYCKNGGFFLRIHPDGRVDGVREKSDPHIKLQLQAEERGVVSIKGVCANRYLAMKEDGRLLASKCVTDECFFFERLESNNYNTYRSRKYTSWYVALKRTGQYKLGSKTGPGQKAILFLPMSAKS
Test [7] can be described thus: mitochondrial membrane potential change in A549 cells, profiling panel, cell-based, JC-1 fluorescence, basal, 24 h, 100 nL (AID 1138).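 Note: A549 lung adenocarcinoma cells under basal conditions with no added stimulus; test concentration not given here.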 The note with it: higher = more signal.
In the next test the test system is Lefty1. The test can be described thus: Lefty1 binders on small-molecule microarrays, primary screen, biochemical, small-molecule microarray, 635/667 nm fluorescence (AID 1139). The note with it: small-molecule microarray binding, fluorescence 635/667; higher = more signal.
Test [8] has as its system wheat germ agglutinin (Triticum aestivum), Alexa647-labelled. As to the kind of experiment: wheat germ agglutinin binders on compound microarrays, profiling panel, artefact control for SMM control-protein annotation, biochemical, small-molecule microarray, 635/667 nm fluorescence (AID 1140).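 Note: score merges 667 nm feature emission with signal to noise over triplicate slides.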 The note with it: WGA-A647 binding, 635 nm fluorescence, higher = more signal.
For test [9], the target named is Luciferin 4-monooxygenase (Photinus pyralis) (UniProt P08659). As to the kind of experiment: firefly luciferase enzyme inhibitors, primary screen, biochemical, luminescence, purified enzyme, 2006 set (AID 1141).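 Note: cell-free assay with purified firefly luciferase at 100 ng per well in PBS; test concentration not given here.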 The settings on record: SteadyGlo luminescence, 30 min, higher = more signal, called active from +8 up or from −8 down.
Chain of Luciferin 4-monooxygenase (Photinus pyralis) (P08659 whole entry, looked up): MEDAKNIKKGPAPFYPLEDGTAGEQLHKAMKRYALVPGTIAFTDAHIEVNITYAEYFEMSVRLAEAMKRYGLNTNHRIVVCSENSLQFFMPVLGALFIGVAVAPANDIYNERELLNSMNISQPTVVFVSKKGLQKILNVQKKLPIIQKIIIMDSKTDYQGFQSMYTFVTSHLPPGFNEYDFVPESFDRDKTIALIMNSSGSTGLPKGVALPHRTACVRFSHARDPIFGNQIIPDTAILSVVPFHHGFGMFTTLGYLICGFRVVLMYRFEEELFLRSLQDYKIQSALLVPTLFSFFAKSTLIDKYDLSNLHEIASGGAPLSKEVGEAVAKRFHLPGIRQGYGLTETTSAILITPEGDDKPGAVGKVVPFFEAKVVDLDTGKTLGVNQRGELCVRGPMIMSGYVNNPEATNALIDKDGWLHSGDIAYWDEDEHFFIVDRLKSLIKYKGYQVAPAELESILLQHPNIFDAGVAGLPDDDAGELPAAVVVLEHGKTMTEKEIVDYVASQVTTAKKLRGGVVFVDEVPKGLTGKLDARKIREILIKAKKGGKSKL
In test [10] the test system is Wnt5a (protein binding on small-molecule microarray). As to the kind of experiment: Wnt5a binders on small-molecule microarray, primary screen, biophysical, 635/667 nm fluorescence (AID 1142).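 Note: fluorescence read at 667 nm with signal to noise per printed feature.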 The note with it: 635 nm fluorescence, higher = more signal.
A short description of test [11]: cell viability in Huh7 cells, primary screen, cytotoxicity control for HCV replication inhibitor project, CellTiter-Glo luminescence, basal, 48 h (AID 1143).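 Note: Huh7 hepatoma cells carrying a hepatitis C replication reporter with no stimulus; test concentration not given here.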 The settings on record: Huh7 HCV replicon, higher = more signal, called active from +8 up or from −8 down.
Test [12] in a line: P. aeruginosa biofilm formation inhibitors, primary screen, PAO1 strain, BacTiter-Glo luminescence, LB-PBS (AID 1144). The settings on record: 12 h, higher = more signal.
Test [13] can be described thus: CREB reporter modulators without forskolin, primary screen, cell-based, PC12, CRE-LacZ reporter, unstimulated (AID 1145). The note with it: no forskolin, luminescence, 4.5 h, higher = more signal, called active from +8 up or from −8 down.
A short description of test [14]: CREB reporter modulators under forskolin, primary screen, cell-based, PC12, CRE-LacZ reporter, forskolin-stimulated (AID 1146).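 Note: PC12 cells with 6xCRE LacZ reporter stimulated by forskolin 10 µM; beta-galactosidase reporter signal reflecting CREB driven transcription.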 The note with it: luminescence, 4.5 h, higher = more signal, called active from +8 up or from −8 down.
In test [15] the target is Streptavidin (Streptomyces avidinii) (UniProt P22629). The test can be described thus: streptavidin binders on small-molecule microarray, primary screen, artefact control for SMM compound annotation, biophysical, 635/667 nm fluorescence (AID 1147).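 Note: signal reflects streptavidin binding to arrayed compounds as a control protein.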 The settings on record: streptavidin binding, higher = more signal.
Chain of Streptavidin (Streptomyces avidinii) (P22629 whole entry, looked up): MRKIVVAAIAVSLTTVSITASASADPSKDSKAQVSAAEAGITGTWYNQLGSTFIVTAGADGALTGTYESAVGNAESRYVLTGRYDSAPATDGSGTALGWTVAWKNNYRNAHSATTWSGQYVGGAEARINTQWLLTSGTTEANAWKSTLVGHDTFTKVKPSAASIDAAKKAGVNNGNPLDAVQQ
Test [16] is described as follows: small-molecule binders of probe aInhba, primary screen, biochemical, small-molecule microarray, 635/667 nm fluorescence (AID 1148).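 Note: score merges 667nm spot fluorescence with signal-to-noise for antibody binding to printed compounds.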 The settings on record: higher = more signal.
Test [17] concerns the target Torsin-1A (Homo sapiens) (UniProt O14656). The test can be described thus: torsin A binders from cell lysate, primary screen, small-molecule microarray, wild-type, 635/667 nm (AID 1149). The settings on record: COS7 hTOR1A-WT lysate, 635 nm fluorescence, higher = more signal.
Test [18] shares this target. The test can be described thus: small-molecule binders of mutant TOR1A in lysate, primary screen, cell lysate, small-molecule microarray, COS7 lysate, 635/667 nm fluorescence (AID 1150).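 Note: score pools 667 nm emission and signal to noise measuring lysate protein binding.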 The settings on record: COS7 hTOR1A mutant lysate, 635 nm fluorescence, higher = more signal.
Test [19] concerns Sonic hedgehog protein (Shh). The test can be described thus: small-molecule binders of Shh protein, primary screen, biochemical, small-molecule microarray, 635/667 nm fluorescence (AID 1151).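 Note: Shh protein binding to compounds spotted on small-molecule microarray slides; score combines spot fluorescence intensity with signal-to-noise across triplicate slides.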 The note with it: small-molecule microarray binding, 635 nm fluorescence; higher = more signal.

Molecules are shown by their SMILES. Activity calls are given as the source filed them. Unless noted, the rule behind the calls is not given here.

Chain of Torsin-1A (Homo sapiens) (O14656 whole entry, looked up): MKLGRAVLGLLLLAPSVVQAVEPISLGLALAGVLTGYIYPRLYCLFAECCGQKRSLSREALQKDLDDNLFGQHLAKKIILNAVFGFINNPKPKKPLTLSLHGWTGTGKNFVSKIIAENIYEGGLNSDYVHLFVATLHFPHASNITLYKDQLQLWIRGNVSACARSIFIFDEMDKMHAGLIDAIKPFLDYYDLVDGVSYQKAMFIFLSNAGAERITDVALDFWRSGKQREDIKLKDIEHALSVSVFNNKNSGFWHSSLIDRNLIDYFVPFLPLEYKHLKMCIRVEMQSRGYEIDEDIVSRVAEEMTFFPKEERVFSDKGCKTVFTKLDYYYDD

In the case of `CN(C)CCCC[C@@H]1NC(=O)[C@H]2C[C@@H](C(=O)NCCCCCNC(=O)CS)[C@@H](c3ccc(O)cc3)N2C1=O`, the composite z-score in test [1] is 0.504; in test [2], -0.54; in test [3] it was -0.0308; in test [4], -0.293; in test [5] it was 0.756; in [6], 0.421. In addition, the composite z-score with Lefty1 was -0.78; in [8] it was -0.128; in [10] it was -0.22; in test [15] it was -0.175; in test [16], -0.208; with Torsin-1A (Homo sapiens) [17] it was -0.217. Besides, the composite z-score was 0.239 in the test with Torsin-1A (Homo sapiens) [18] and 0.0878 in test [19]. Moreover, the z-score in test [7] is 0.64; in [9] it was -1.25 (inactive); in [11] it was -0.0046 (inactive); in test [12] it was -0.315 (inactive); in test [13], 0.683 (inactive); in test [14], -0.0503 (inactive).

As to `COCCCNC(=O)[C@@]1(C)c2ccccc2C(=O)N(Cc2ccccc2)[C@H]1c1ccc(CO)cc1`, the composite z-score is 0.909 in test [1]; 0.0047 in [2]; 0.101 in test [3]; -0.678 in test [4]; 0.0033 in test [5]; -0.992 in test [6]. Also, the composite z-score is -0.635 in the test on Lefty1; -0.505 in [8]; -0.811 in test [10]; -0.944 in [15]; -0.0963 in [16]; -2.72 with Torsin-1A (Homo sapiens) [17]. Further, the composite z-score stood at 2.16 in the test with Torsin-1A (Homo sapiens) [18] and 0.182 in [19]. Also, the z-score is -0.939 in [7]; -0.0137 (inactive) in test [9]; -4.52 (inactive) in test [11]; -0.453 (inactive) in test [12]; -0.295 (inactive) in test [13]; -0.463 (inactive) in [14].

Take `[N-]=[N+]=Nc1ccccc1[C@@H]1OC(c2ccc(OCCCO)cc2)=N[C@]1(CCS(=O)(=O)c1ccccc1)C(=O)O`: the composite z-score in test [1] turned out to be 1.12; in test [2], 1.22; in [3], 0.688; in test [4], 1.03; in test [5], 1.25; in test [6], 0.933. For the same compound, the composite z-score with Lefty1 is 0.874; in test [8], 0.867; in test [10], 0.301; in [15] it was 1.04; in [16], 0.0559; with Torsin-1A (Homo sapiens) [17] it was 0.164. Further, the composite z-score with Torsin-1A (Homo sapiens) [18] came out at 0.719; in test [19] it was 0.848. The z-score in test [7] was -1.83; in test [9] it was -15.1 (active); in test [11], -0.781 (inactive); in test [12], 1.08 (inactive); in [13], 0.0594 (inactive); in test [14], -0.0642 (inactive).

For the compound `CC(C)[Si]1(C(C)C)O[C@@H](c2ccccc2)c2cc(-c3ccc(-c4ccc(Cl)c(Cl)c4)o3)nc(CCc3ccccc3)c21`, the composite z-score in test [1] is -0.203; in [2], -0.339; in test [3], -0.389; in [4], -1.27; in test [5], -2.16; in test [6], -0.614. Also, the composite z-score in the test on Lefty1 is -1.08; in test [8], -1.58; in test [10], -0.306; in test [15] it was -0.549; in test [16], -0.204; with Torsin-1A (Homo sapiens) [17], -0.555. For the same compound, the composite z-score was -0.181 in the test with Torsin-1A (Homo sapiens) [18] and -0.74 in [19]. Moreover, the z-score was -0.107 in test [7]; -0.7 (inactive) in test [9]; -1.03 (inactive) in test [11]; 0.251 (inactive) in [12]; 0.367 (inactive) in test [13]; 1.52 (inactive) in test [14].

Turning to `COC(=O)[C@@]1(Cc2ccc(F)cc2)[C@H]2c3cc(C(=O)N(C)C)n(Cc4ccccn4)c3C[C@H]2CN1C(=O)c1ccccc1`, the composite z-score in [1] is 1.12; in test [2], 1.26; in test [3], 1.08; in test [4], 0.685; in [5] it was 0.251; in test [6], -0.281. In addition, the composite z-score with Lefty1 was -0.12; in test [8] it was 0.647; in test [10], -0.0131; in test [15], 0.751; in test [16] it was 0.349; in the test with Torsin-1A (Homo sapiens) [17], 1.17. The composite z-score with Torsin-1A (Homo sapiens) [18] was 1.05; in [19] it was -0.285. Moreover, the z-score in [7] was 1.04; in test [9], 3 (inactive); in test [11] it was -1.17 (inactive); in test [12] it was -0.75 (inactive); in test [13], -0.947 (inactive); in test [14] it was 0.431 (inactive).

On to `C=C(CCCC)C(=O)CC[C@@H](OC(=O)c1ccccc1-c1ccccc1C(=O)O)c1ccc(CO)o1`, for which the composite z-score in [1] is 0.39; in test [2], 1.1; in test [3], -0.248; in [4], 0.294; in [5] it was 1.3; in test [6] it was 1.31. Moreover, the composite z-score in the test on Lefty1 was 1.38; in test [8] it was 0.445; in test [10], 0.233; in test [15] it was -0.3; in test [16] it was 0.181; in the test with Torsin-1A (Homo sapiens) [17], 1.29. Further, the composite z-score was determined as 0.854 with Torsin-1A (Homo sapiens) [18] and 1.08 in test [19]. In addition, the z-score in [7] is 0.31; in test [9], -3.84 (inactive); in test [11], 0.0462 (inactive); in [12], -0.0968 (inactive); in test [13], -0.219 (inactive); in test [14], 0.432 (inactive).
